{"source": "PubChem BioAssay AID504652", "about": "(National Center for Advancing Translational Sciences (NCATS), 2011)", "note": "Screen size: about 360,000 compounds; about 11,000 (3.1%) were called active. Cut-off read from the data, not from the text of the source: active = activity change below about -30%; inactive = the rest. Only a selection was taken, and actives are over-represented in it overall. % is set by controls: 0 for no effect and ±100 for the full control effect.", "data": [{"molecular_target": "D(1A) dopamine receptor (Homo sapiens) (UniProt P21728)", "sequence (P21728 whole entry, looked up)": "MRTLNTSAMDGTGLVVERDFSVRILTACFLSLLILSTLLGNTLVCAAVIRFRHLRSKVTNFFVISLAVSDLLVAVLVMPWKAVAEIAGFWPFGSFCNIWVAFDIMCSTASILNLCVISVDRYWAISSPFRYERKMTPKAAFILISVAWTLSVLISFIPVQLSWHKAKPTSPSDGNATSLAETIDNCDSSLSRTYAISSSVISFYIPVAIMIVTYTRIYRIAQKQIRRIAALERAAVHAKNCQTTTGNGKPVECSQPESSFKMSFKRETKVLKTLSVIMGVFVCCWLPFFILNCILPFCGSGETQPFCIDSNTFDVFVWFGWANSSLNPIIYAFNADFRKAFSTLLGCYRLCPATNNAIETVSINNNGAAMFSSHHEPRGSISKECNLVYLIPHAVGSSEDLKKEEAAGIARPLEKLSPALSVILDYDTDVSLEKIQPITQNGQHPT", "test": "Antagonist of Human D 1 Dopamine Receptor: qHTS", "conditions": "HEK293 TREx D1 cells, calcium flux, dopamine EC80; at 10 µM; active compounds read low", "summary_of_the_method": "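Compound effects on dopamine-evoked calcium signalling were measured in tetracycline-induced HEK293 Trex D1 cells. Dopamine at EC80 followed a 180 s compound pre-read, and fluorescence was tracked kinetically for 180 s more.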", "values": [{"smiles": "O=S(=O)(Oc1ccccc1C(=S)N1CCOCC1)c1ccc(Cl)cc1", "activity change, negative = inhibition": "-1.41% (inactive)"}, {"smiles": "COc1ccc(C(F)(F)F)cc1NC(=O)c1sc2nc(-c3cccs3)ccc2c1N", "activity change, negative = inhibition": "-1.54% (inactive)"}, {"smiles": "CCOC(=O)C1CCN(C(=O)C2CCN(S(=O)(=O)N3CCCC3)CC2)CC1", "activity change, negative = inhibition": "-2.4% (inactive)"}, {"smiles": "CCOc1c2ccc(C(=O)NCc3ccc4c(c3)OCO4)cc2nn1C", "activity change, negative = inhibition": "3.09% (inactive)"}, {"smiles": "CCOC(=O)c1c(NC(=O)CSc2cn(CC)c3ccccc23)sc2c1CCC2", "activity change, negative = inhibition": "-30.9% (active)"}, {"smiles": "COc1ccc(Cl)cc1NC(=O)NC(C)C(C)(C)C", "note": "(stereo not drawn)", "activity change, negative = inhibition": "-26.1% (inactive)"}, {"smiles": "Cc1ccccc1NC(=O)CN1C(=O)C(C)(C)c2ccccc21", "activity change, negative = inhibition": "10.3% (inactive)"}, {"smiles": "COc1ccc(-c2nc(CN3CCC(C(=O)NCCN(CC(C)C)CC(C)C)CC3)c(C)o2)cc1OC", "activity change, negative = inhibition": "-3.04% (inactive)"}, {"smiles": "O=C(O)c1cc(S(=O)(=O)N(Cc2ccccc2)c2cccc(C(F)(F)F)c2)ccc1Cl", "activity change, negative = inhibition": "3.45% (inactive)"}, {"smiles": "O=C(O)[C@@H]1CCCN1c1ncnc2sc3c(c12)CCC3", "activity change, negative = inhibition": "-59.2% (active)"}, {"smiles": "Brc1ccc(-c2csc(N/N=C/c3cccnc3)n2)cc1", "activity change, negative = inhibition": "-16.3% (inactive)"}, {"smiles": "COc1cc(CNC(=O)c2cc3n(n2)CCCN(Cc2cccc(F)c2)C3=O)cc(OC)c1OC", "activity change, negative = inhibition": "-15.1% (inactive)"}, {"smiles": "Oc1ccc(-c2csc(Nc3cccnc3)n2)cc1", "activity change, negative = inhibition": "-30.4% (active)"}, {"smiles": "CCOc1c(OC)cccc1C(=O)NCC1(c2ccccc2)CCCC1", "activity change, negative = inhibition": "19% (inactive)"}, {"smiles": "O=S(=O)(NCC1CN(S(=O)(=O)c2ccc3c(c2)OCCO3)C1)c1c(F)cccc1F", "activity change, negative = inhibition": "2.66% (inactive)"}, {"smiles": "Cc1ccccc1C(=O)OC1OC(=O)C(Cl)=C1Nc1ccccc1", "note": "(stereo not drawn)", "activity change, negative = inhibition": "-22.8% (inactive)"}, {"smiles": "COc1ccc(OC)c(NC(=O)Cn2c(=O)n(Cc3ccccc3)c(=O)c3ccccc32)c1", "activity change, negative = inhibition": "-5.43% (inactive)"}, {"smiles": "Cc1c(C(=O)Nc2cccc(-c3nnc4n3CCCCC4)c2)oc2ccccc12", "activity change, negative = inhibition": "-14.2% (inactive)"}, {"smiles": "COc1ccc(-c2cnc(SCCNC(=O)c3ccc4c(c3)OCO4)[nH]2)cc1", "activity change, negative = inhibition": "1.65% (inactive)"}, {"smiles": "CCOC(=O)COc1nc(C)cc(C(F)(F)F)c1C#N", "activity change, negative = inhibition": "-9.55% (inactive)"}, {"smiles": "Cc1cc(C=O)c(C)n1-c1ccc(NC2CCCCC2)c([N+](=O)[O-])c1", "activity change, negative = inhibition": "-2.05% (inactive)"}, {"smiles": "COc1ccc(CNC(=O)Cn2nnc(-c3ccc(S(C)(=O)=O)cc3)n2)cc1", "activity change, negative = inhibition": "15.1% (inactive)"}, {"smiles": "O=C(CN1CCc2ccccc2C1)Nc1cccc(S(=O)(=O)N2CCOCC2)c1", "activity change, negative = inhibition": "27.4% (inactive)"}, {"smiles": "Cn1c(COc2ccccc2C(C)(C)C)nc2ccccc21", "activity change, negative = inhibition": "-65.7% (active)"}, {"smiles": "O=C(Nc1ccc(Cl)cc1)OCc1cc(-c2ccccc2)on1", "activity change, negative = inhibition": "-17% (inactive)"}, {"smiles": "O=C(NCc1ccco1)c1sc2cccc(F)c2c1Cl", "activity change, negative = inhibition": "-46.1% (active)"}, {"smiles": "CC(=O)N1c2ccccc2CC1C(=O)N1CCN(c2ccc(F)cc2)CC1", "note": "(stereo not drawn)", "activity change, negative = inhibition": "9.38% (inactive)"}, {"smiles": "CN1CCN(CCC(=O)N/N=C/C=C2\\N(C)c3ccccc3C2(C)C)CC1", "activity change, negative = inhibition": "-8.35% (inactive)"}, {"smiles": "COc1ccc(C(=O)c2c(C)oc3cc([N+](=O)[O-])c(O)c([N+](=O)[O-])c23)cc1", "activity change, negative = inhibition": "12.5% (inactive)"}, {"smiles": "CC(=O)[C@@]12O[C@@H]1C[C@H]1[C@@H]3CC[C@H]4C[C@@H](O)CC[C@]4(C)[C@H]3CC[C@@]12C", "activity change, negative = inhibition": "-34.5% (active)"}, {"smiles": "CCc1nnc2c3ccccc3nc(N3CCN(c4ccc(C)cc4C)CC3)n12", "activity change, negative = inhibition": "-4.28% (inactive)"}, {"smiles": "Cn1c(Nc2ccccc2)cc(=O)n(C)c1=O", "activity change, negative = inhibition": "4.71% (inactive)"}, {"smiles": "CCOC(=O)c1[nH]c(C)c(CCC(=O)NCc2ccccc2C)c1C", "activity change, negative = inhibition": "-16.9% (inactive)"}, {"smiles": "CCCCCn1c(=O)[nH]c2cc(C(=O)Nc3cc(C)cc(C)c3)ccc2c1=O", "activity change, negative = inhibition": "-6.59% (inactive)"}, {"smiles": "CCOc1cc(NC(=S)NCCCOC)c(OCC)cc1NC(=O)c1ccco1", "activity change, negative = inhibition": "-35.1% (active)"}, {"smiles": "CC(C)c1ccc(NC(=O)c2ccc3c(O)c(S(=O)(=O)c4ccccc4)c(=O)[nH]c3c2)cc1", "activity change, negative = inhibition": "-2.13% (inactive)"}, {"smiles": "CCOC(=O)c1ccc(NC(=O)Cn2c(=O)n(-c3ccc(C)cc3)c(=O)c3c2cnn3C)cc1", "activity change, negative = inhibition": "-7.04% (inactive)"}, {"smiles": "Cn1c(C(=O)Nc2cccc(C(F)(F)F)c2)cc2c(=O)n3ccccc3nc21", "activity change, negative = inhibition": "-9.44% (inactive)"}, {"smiles": "CCCS(=O)(=O)c1ncc(Cl)c(C(=O)Nc2scc(-c3ccccc3)c2C(=O)OCC)n1", "activity change, negative = inhibition": "-10.7% (inactive)"}, {"smiles": "Cc1cc(C)n(Cc2cnc(N3CCOCC3)s2)n1", "activity change, negative = inhibition": "-31% (active)"}, {"smiles": "CCCCNC(=O)CSc1nccn1Cc1ccccc1", "activity change, negative = inhibition": "23.5% (inactive)"}, {"smiles": "CN(CC1CCCO1)S(=O)(=O)c1ccc(C(=O)Nc2ccc(F)cc2)cc1", "note": "(stereo not drawn)", "activity change, negative = inhibition": "-41.6% (active)"}, {"smiles": "Cc1cc(C)cc(NC(=O)CCCc2nc(-c3ccccc3Cl)no2)c1", "activity change, negative = inhibition": "5.87% (inactive)"}]}]}
